# Measurements: PubChem BioAssay (NCATS)
# Results filed as inconclusive are left out. A call without a number means that no potency is given here. Active and inactive are the calls of the source. Unless noted, the call rests on the fitted dose curve; in most records, active means well fitted curve in the direction sought with a large enough effect; inconclusive means small, poorly fitted or top-dose-only effect, or another doubt; inactive means no such curve, though single readings can be large; an effect the other way counts as inactive or inconclusive.
# Assays:
# [1] = qHTS for Inhibitors of the vitamin D receptor (VDR): Hit Validation using a Texas Red Assay (AID 602201); conditions: VDR coregulator binding, Texas Red fluorescence polarization; agonist-bound VDR ligand-binding domain; further: potency means the concentration at half of the fitted maximal effect
# Source text: The vitamin D receptor (VDR) is a ligand-activated transcription factor and is partially responsible for the regulation of the endocrine system. This includes the transcriptional regulation of genes involved in the production of the parathyroid hormone (PTH) and the regulation of the blood calcium level. High levels of PHT can cause hypercalcemia in the case of primary and tertiary hyperparathyroidism. The VDR-mediated gene regulation, activated by its ligand 1,25-dihydroxyvitamin D3 (1,25-(OH)2D3), is governed by the recruitment of coactivators. Our hypothesis is that small molecules, with the ability to inhibit the interaction between VDR and certain coactivators, are able to selectively modulate VDR-mediated transcription. […]
# In a collaboration between the University of Wisconsin, Milwaukee and the NIH Chemical Genomics Center (NCGC) a HTS-compatible enzymatic assay was developed. The assay uses fluorescence polarization as its read-out to measure the inhibition between VDR and coregulator peptide SRC2-3 exerted by small molecules. […]
# Four microliter of either 1.5 uM VDR-LBD, […] LG19078, and 7 nM Texas Red (all final concentrations) in columns 1, 2, and 5 to 48 or 7 nM Texas Red in columns 3 and 4 are dispensed into black medium-binding solid bottom Greiner plates. […] It is then read on the Envision for a fluorescent polarization read-out (Ex 595 nm/Em 615 nm)
# [2] = molecular target: Luciferin 4-monooxygenase (Photinus pyralis) (UniProt P08659); test: Biochemical firefly luciferase enzyme assay for NPC (AID 624030);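 further: purified P. pyralis luciferase at 10 nM with luciferin and ATP substrate; series mostly up to about 59 µM; nearly all actives have a fitted effect of over 70% in size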
# Chain of Luciferin 4-monooxygenase (Photinus pyralis) (P08659 whole entry, looked up): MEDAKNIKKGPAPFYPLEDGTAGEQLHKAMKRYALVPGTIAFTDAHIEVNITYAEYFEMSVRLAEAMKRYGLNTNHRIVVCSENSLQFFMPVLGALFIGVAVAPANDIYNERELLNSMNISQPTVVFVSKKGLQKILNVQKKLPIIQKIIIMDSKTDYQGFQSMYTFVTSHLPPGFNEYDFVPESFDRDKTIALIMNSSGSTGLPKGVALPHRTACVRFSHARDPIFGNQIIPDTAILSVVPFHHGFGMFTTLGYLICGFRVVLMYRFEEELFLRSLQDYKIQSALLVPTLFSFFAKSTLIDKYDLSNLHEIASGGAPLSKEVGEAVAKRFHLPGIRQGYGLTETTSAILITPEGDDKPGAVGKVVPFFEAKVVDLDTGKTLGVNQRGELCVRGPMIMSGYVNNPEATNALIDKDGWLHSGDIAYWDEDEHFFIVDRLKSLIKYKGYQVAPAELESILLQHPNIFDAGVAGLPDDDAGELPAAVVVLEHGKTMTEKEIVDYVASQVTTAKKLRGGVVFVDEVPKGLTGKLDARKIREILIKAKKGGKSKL
# Method in brief: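 Purified P. pyralis luciferase at 10 nM in 50 mM Tris Acetate (final), luminescence read within 5 minutes of enzyme addition to compounds. Activity normalised to PTC124 versus DMSO; concentration-response curves classed by r2, magnitude and activity.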
# [3] = S16 Schwann cell viability assay (CellTiter-Glo assay) (AID 624031); further: nearly all actives have a fitted effect of over 70% in size; further: potency means the concentration at half of the fitted maximal effect
# Method in brief: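 Concentration-effect curves come from CellTiter-Glo luminescence of S16 rat Schwann cells after 24 h compound exposure. Each reading was normalized to DMSO wells (0%) and wells without cells, and curves were ranked by r2 and response magnitude.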
# [4] = molecular target: Glutaminase kidney isoform, mitochondrial (Homo sapiens) (UniProt O94925); test: qHTS for Inhibitors of Glutaminase (GLS): LOPAC Validation (AID 624146);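 further: glutamate product detected by oxidase and peroxidase coupled Amplex red fluorescence gain; series mostly up to about 46 µM; nearly all actives have a fitted effect of over 60% in size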
# Chain of Glutaminase kidney isoform, mitochondrial (Homo sapiens) (O94925 whole entry, looked up, canonical isoform): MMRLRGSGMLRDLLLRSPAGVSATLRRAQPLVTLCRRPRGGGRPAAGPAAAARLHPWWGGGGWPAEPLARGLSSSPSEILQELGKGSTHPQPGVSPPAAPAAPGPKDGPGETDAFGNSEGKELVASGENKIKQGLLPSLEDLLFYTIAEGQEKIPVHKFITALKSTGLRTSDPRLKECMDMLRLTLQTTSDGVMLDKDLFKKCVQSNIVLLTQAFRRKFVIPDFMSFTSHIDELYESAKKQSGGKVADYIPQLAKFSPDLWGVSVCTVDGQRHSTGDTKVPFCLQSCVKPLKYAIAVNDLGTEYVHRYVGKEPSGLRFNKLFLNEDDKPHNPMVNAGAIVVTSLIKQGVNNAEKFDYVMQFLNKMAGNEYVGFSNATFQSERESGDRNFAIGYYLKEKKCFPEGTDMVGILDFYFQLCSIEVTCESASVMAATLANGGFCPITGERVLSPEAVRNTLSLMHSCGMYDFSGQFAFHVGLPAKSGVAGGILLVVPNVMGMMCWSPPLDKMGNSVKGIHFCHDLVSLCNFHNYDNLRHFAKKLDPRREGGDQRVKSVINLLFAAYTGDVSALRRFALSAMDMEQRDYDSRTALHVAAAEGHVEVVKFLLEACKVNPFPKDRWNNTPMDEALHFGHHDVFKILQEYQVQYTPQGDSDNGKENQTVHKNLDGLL
# Method in brief: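 hKGA in 45 mM KH2PO4 (pH 8.2), 0.02% Tween-20 with compound, then 1mM L-Glutamine (stock as added) plus glutamate oxidase/HRP/Amplex red coupling mix. Fluorescence read initially and after 30 min at RT; signal change reflects glutamate formation.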
# [5] = molecular target: Voltage-gated inwardly rectifying potassium channel KCNH2 (Homo sapiens) (UniProt Q12809); test: qHTS Assay for Small Molecule Inhibitors of the Human hERG Channel Activity (AID 588834);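 further: lower thallium flux fluorescence means stronger hERG block; nearly all actives have a fitted effect of over 50% in size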; further: potency means the concentration at half of the fitted maximal effect
# Chain of Voltage-gated inwardly rectifying potassium channel KCNH2 (Homo sapiens) (Q12809 whole entry, looked up): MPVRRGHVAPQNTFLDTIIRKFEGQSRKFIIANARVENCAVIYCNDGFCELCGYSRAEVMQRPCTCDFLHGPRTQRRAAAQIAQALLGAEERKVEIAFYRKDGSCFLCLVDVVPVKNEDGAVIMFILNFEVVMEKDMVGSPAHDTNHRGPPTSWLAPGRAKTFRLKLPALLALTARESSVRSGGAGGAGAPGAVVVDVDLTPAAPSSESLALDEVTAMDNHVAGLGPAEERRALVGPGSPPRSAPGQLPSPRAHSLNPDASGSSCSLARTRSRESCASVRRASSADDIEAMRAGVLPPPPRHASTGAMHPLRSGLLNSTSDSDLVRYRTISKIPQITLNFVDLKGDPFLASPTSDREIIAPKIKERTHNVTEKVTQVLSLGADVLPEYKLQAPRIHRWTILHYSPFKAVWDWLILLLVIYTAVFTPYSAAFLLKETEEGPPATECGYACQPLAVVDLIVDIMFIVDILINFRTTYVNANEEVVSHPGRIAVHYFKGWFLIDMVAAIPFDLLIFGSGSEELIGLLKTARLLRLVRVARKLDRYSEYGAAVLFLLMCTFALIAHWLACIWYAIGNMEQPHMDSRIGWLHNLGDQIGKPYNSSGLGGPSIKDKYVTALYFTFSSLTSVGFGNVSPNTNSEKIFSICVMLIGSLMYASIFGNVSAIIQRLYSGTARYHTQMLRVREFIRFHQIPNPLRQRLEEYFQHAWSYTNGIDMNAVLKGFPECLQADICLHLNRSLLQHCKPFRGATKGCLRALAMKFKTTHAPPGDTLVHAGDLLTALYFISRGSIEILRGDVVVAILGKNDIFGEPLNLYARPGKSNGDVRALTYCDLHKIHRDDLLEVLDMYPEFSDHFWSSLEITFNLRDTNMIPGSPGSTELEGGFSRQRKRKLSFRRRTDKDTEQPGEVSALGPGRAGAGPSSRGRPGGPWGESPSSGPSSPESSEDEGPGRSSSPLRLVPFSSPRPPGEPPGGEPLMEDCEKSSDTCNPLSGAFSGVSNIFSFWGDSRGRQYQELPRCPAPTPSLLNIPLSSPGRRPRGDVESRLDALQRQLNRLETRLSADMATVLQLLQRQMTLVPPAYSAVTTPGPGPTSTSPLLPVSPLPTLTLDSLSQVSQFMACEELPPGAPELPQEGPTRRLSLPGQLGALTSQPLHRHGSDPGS
# Method in brief: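 Blockade is seen as reduced FluxOR thallium-flux fluorescence in U2OS cells expressing hERG from a BacMam construct, in Opti-MEM with 2% FCS. Concentration-response data fitted to the Hill equation for AC50.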
# [6] = S16 Schwann cell PMP22 intronic element beta-lactamase assay (AID 624044; calls by dose curve; further: nearly all actives have a fitted effect of over 15% in size)
# Method in brief: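 Rat S16 Schwann cells with beta-Lac driven by a PMP22 intronic element, compound-treated 24 h at 37 °C. LiveBLAzer FRET B/G read: 460 nm normalized to potassium clavulanate vs DMSO; 535 nm FRET as viability; concentration-effect curves classified.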
structure (smiles),measurement,setting,value
CC1(C)CCC2=C(O1)c1ccccc1C(=O)C2=O,Potency,[1],14.1 µM (active)
CC(C)(C)c1ccc(C(O)CCCN2CCC(C(O)(c3ccccc3)c3ccccc3)CC2)cc1 (configuration not stated),Potency,[2],inactive
same,Potency,[3],16.1 µM (active)
same,Potency,[4],inactive
CN1[C@@H]2CCC[C@@H]1CC(NC(=O)c1nn(C)c3ccccc13)C2 (some centres not stated),Potency,[2],inactive
Cc1nnc(C(C)C)n1C1C[C@H]2CC[C@@H](C1)N2CC[C@H](NC(=O)C1CCC(F)(F)CC1)c1ccccc1 (some centres not stated),Potency,[2],inactive
CC(=O)Oc1cc2c(s1)CCN(C(C(=O)C1CC1)c1ccccc1F)C2 (configuration not stated),Potency,[2],inactive
Cc1cccc(C)c1OCC(C)N (configuration not stated),Potency,[5],inactive
same,Potency,[2],inactive
same,Potency,[3],inactive
same,Potency,[4],inactive
CCN(CC)CCOC(=O)c1ccc(N)cc1,Potency,[5],inactive
same,Potency,[2],inactive
same,Potency,[3],inactive
same,Potency,[4],inactive
C[N+](C)(C)CC(=O)O,Potency,[4],inactive
Clc1ccc(C(c2ccc(Cl)cc2)n2cc[n+](CC(OCc3ccc(Cl)cc3Cl)c3ccc(Cl)cc3Cl)c2)cc1 (configuration not stated),Potency,[4],inactive
CCCCCN(C)CCC(O)(P(=O)(O)O)P(=O)(O)O,Potency,[2],inactive
same,Potency,[3],inactive
same,Potency,[6],inactive
same,Potency,[4],inactive
CN1C[C@H]2c3ccccc3Oc3ccc(Cl)cc3[C@@H]2C1,Potency,[2],inactive
CC(C)NCC(O)COc1cccc2[nH]ccc12 (configuration not stated),Potency,[5],inactive
same,Potency,[2],inactive
same,Potency,[3],inactive
same,Potency,[4],inactive
CCN(CC)CCNC(=O)c1ccc(N)cc1,Potency,[2],inactive
same,Potency,[3],inactive
same,Potency,[4],inactive
COC(=O)[C@@H]1[C@H]2C[C@H]3c4[nH]c5ccccc5c4CCN3C[C@@H]2CC[C@@H]1O,Potency,[5],11.2 µM (active)
same,Potency,[4],inactive
CCN1CCC[C@H]1CNC(=O)c1cc(S(N)(=O)=O)ccc1OC,Potency,[5],inactive
same,Potency,[2],inactive
same,Potency,[3],inactive
same,Potency,[4],inactive
C[N+](C)(C)CCCCCC[N+](C)(C)C,Potency,[5],inactive
same,Potency,[2],inactive
same,Potency,[3],inactive
same,Potency,[4],inactive
NCCS,Potency,[5],inactive
same,Potency,[2],inactive
same,Potency,[3],inactive
same,Potency,[4],inactive
NC(N)=Nc1nc(CSCC/C(N)=N/S(N)(=O)=O)cs1,Potency,[2],inactive
same,Potency,[3],inactive
O=C(O)CCc1nc(-c2ccccc2)c(-c2ccccc2)o1,Potency,[5],inactive
same,Potency,[2],inactive
same,Potency,[3],inactive
same,Potency,[4],inactive
O=C(NCCN1CCOCC1)c1ccc(Cl)cc1,Potency,[5],inactive
same,Potency,[2],inactive
same,Potency,[4],inactive
CC/C(=C(\c1ccccc1)c1ccc(OCCN(C)C)cc1)c1ccccc1,Potency,[2],inactive
same,Potency,[3],32.2 µM (active)
same,Potency,[4],inactive
COc1cc2ncnc(Nc3ccc(F)c(Cl)c3)c2cc1OCCCN1CCOCC1,Potency,[2],inactive
same,Potency,[6],inactive
